Laboratory results from the supplement of paper PMC10338343.
± gives the standard deviation. In all, about 8,200 sequences were measured (“pre-steady-state target cleavage rate”: median about 0.024, highest 2% from about 1.3 on). The sample as a whole holds a higher share of the highest values than the screen did.

Test system: MIWI (PIWIL1) piRISC loaded with L1MC piRNA (30 nt)
Test: pre-steady-state target cleavage rate (min^-1); MIWI and MILI are mouse PIWI proteins and EfPiwi is from a freshwater sponge; tags in brackets are library labels; higher = faster piRNA-guided slicing of the target
Conditions: guide: L1MC piRNA 5'p-UAACUAAAUACUAUGCAAGCUGUAGGUCCU
How it was run: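 A transcribed, DNA-blocked target RNA library (0.1 nM) and 1 nM active affinity-purified piRISC bearing one synthetic guide were incubated in HEPES–potassium acetate buffer at 33 °C for 0–8 or 0–960 min, either with or without 500 nM GTSF1 partner protein. Uncleaved targets were sequenced, normalised to depth and to weakly complementary targets, and pooled over three trials, with k3 capped at 0.0001 min^-1. The pre-steady-state cleavage rate was derived with a burst-and-steady-state fit.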

[1] = auxiliary factor: 500 nM mouse GTSF1
[2] = auxiliary factor: none (no GTSF1)

Sequence | pre-steady-state target cleavage rate [1] | pre-steady-state target cleavage rate [2]
UCCACCUACAGCUUGCAUAGUAUAAUCAAA | 0.327 ± 0.056 | 
UCCUGGAUCAGCUUGCAUAGUAUAUAGUAA | 0.458 ± 0.054 | 0.0134 ± 0.0052
UCCACCUACAGCUUGCAUAGUACUUUAGUUA | 0.447 ± 0.035 | 0.00964 ± 0.0027
UCCUCCUACCGCUUGCAUAGUAUUUAGUUA | 1.34 ± 0.062 | 0.0565 ± 0.0099
AGGACCUUCAGCUUGCAUAGUAUUUUCAAA | 0.311 ± 0.038 | 0.00593 ± 0.0032
UCCUGGAUGACUUGCAUAGUAUUUAGUUA | 0.412 ± 0.03 | 0.0206 ± 0.0053
UCCACCUACAGCUUGCUUAGUAUUUAGAAA | 0.226 ± 0.037 | 
UCGACCUACAGCUUGCAUAGUAUUAACAAA | 0.401 ± 0.044 | 
UCCUGGUCACAGCUUGCAUAGUAUUUAGUUA | 0.818 ± 0.034 | 0.0939 ± 0.022
UCCUGCCUACAGCUUGCAUAGUAUUUAGUUA | 1.33 ± 0.091 | 0.0623 ± 0.014
UCCUGCAACAGCUUCCAUAGUAUUUAGUUA | 0.0524 ± 0.015 | 
AGGACCUACAGCUUGCUUAGUAUUUAGAAA | 0.486 ± 0.063 | 0.00737 ± 0.0028
UCGACCUACAGCUUGCAGAGUAUUUAGUUA | 1.05 ± 0.066 | 0.0315 ± 0.0073
AGCUCCUACAGCUUGCAUAGUAUUUAGUAA | 1.01 ± 0.069 | 0.0506 ± 0.011
AGGACCUACAGCUUGCAUAGUAUUAUCUAA | 0.404 ± 0.066 | 
UGCUGCUACAGCUUGCAUAGUAUUUAGUUA | 1.55 ± 0.058 | 0.0595 ± 0.011
UCCUGGUACAGCUUGCAUAGUAUUUAGUCUA | 0.0829 ± 0.026 | 0.00718 ± 0.0028
UCCUGGUACAGCUUGCAUAGUAAAAAGUAA | 0.109 ± 0.031 | 
ACGACCUACAGCUUGCUUAGUAUUUAGUUA | 1.57 ± 0.074 | 0.0527 ± 0.013
AGGAGCUACAGCUUGCAUAGUAUUAAGUUA | 0.783 ± 0.065 | 0.0457 ± 0.0092
UCCUGCUACAGCUUGCUUAGUAUUUAGUAA | 0.279 ± 0.023 | 0.0083 ± 0.002
UCCUGGUACAGCUUGCAUAGUUUUUAGAUA | 0.136 ± 0.043 | 0.00988 ± 0.0027

Sequence | pre-steady-state target cleavage rate [1] | pre-steady-state target cleavage rate [2]
AGGACCUACAGCAUGGAUAGUAUUUAGUUA | 1.57 ± 0.086 | 0.0502 ± 0.0089
UCCUGGAUGUCCUUGCAUAGUAUUUAGUGUA | 0.0232 ± 0.0073 | 0.00487 ± 0.0027
UGGACAUACAGCUUGCAUAGUAUUUAGUUA | 1.23 ± 0.05 | 0.0916 ± 0.014
UCGAGCUACACCUUGCAUAGUAUUUAGUUA | 1.01 ± 0.046 | 0.0524 ± 0.0089
AGGACCUACAGCUUGCAUAGUAAUUAGAAA | 0.475 ± 0.071 | 0.00445 ± 0.0038
UCCUCCUAACAGCUUGCAUAGUAUUUAGUUA | 0.591 ± 0.025 | 0.0508 ± 0.0092
UGGACCUACAGCUUGUAUAGUAUUUAGUUA | 1.77 ± 0.11 | 0.0563 ± 0.012
UCCUGGAUGAGCUUGCAUAGUUUUAAGUUA | 0.0288 ± 0.0084 | 0.00673 ± 0.0032
UCCUCCUUCAGCUUGCAAAGUAUUUAGUUA | 1.16 ± 0.041 | 0.0323 ± 0.0072
UCCACCUUCAGCUUGGAUAGUAUUUAGUUA | 1.15 ± 0.033 | 0.0456 ± 0.0083
UCCUGGUACACCUUGCAUAGUAUAUAGUUA | 0.555 ± 0.09 | 0.00685 ± 0.0027
UCCUCGUACAGCUUGCAUAGUAUUUAGUUA | 1.46 ± 0.043 | 0.0602 ± 0.01
UGGACCUACAGUUGCAUAGUAUUUAGUUA | 1.06 ± 0.094 | 0.00944 ± 0.0032
UCCUGGAUGUGCUUUGCAUAGUAUUUAGUUA | 0.251 ± 0.022 | 0.0142 ± 0.0043
UCCUCCUACAGCUUGCGUAGUAUUUAGUUA | 1.55 ± 0.078 | 0.0225 ± 0.0064
AGGAGCUACAGCUUGCUUAGUAUUUAGUUA | 1.3 ± 0.061 | 0.0523 ± 0.011
UCCUGGAACAGCUUGCAUAAGUAUUUAGUUA | 0.00489 ± 0.0033 | 
AGGACCUACAGCUAGGAUAGUAUUUAGUUA | 1.09 ± 0.06 | 0.0102 ± 0.0018
UCGACCUACUGCAUGCAUAGUAUUUAGUUA | 1.33 ± 0.056 | 0.0324 ± 0.0055
AGGCCUACAGCUUGCAUAGUAUUUAGUUA | 1.41 ± 0.075 | 0.107 ± 0.019
UCCACCUUCAGCUUGCAUAGUAUUUAGUUA | 0.933 ± 0.045 | 0.0531 ± 0.0087
UGGACCUACAGCUUGCAUAGUAUAUAGUUA | 0.892 ± 0.062 | 0.0341 ± 0.0087

Sequence | pre-steady-state target cleavage rate [1] | pre-steady-state target cleavage rate [2]
AGGACCUACAGCUUGGAUAGUAUAUAGUUA | 0.736 ± 0.053 | 0.0336 ± 0.0076
UCCUGGAUGUCCUUGAAUAGUAUUUAGUUA | 0.0223 ± 0.0065 | 0.00268 ± 0.0026
AGGACCUUCAGCUUGCAUAGUAUUUAGUUA | 1.32 ± 0.056 | 0.0842 ± 0.013
UGGUCCUACAGCUUGGAUAGUAUUUAGUUA | 1.22 ± 0.038 | 0.0568 ± 0.0069
UCCUGCUAACAGCUUGCAUAGUAUUUAGUUA | 0.617 ± 0.052 | 0.0487 ± 0.0083
AGGACCUUCAGCUUGCAUAGUAUAUAGUUA | 0.827 ± 0.057 | 0.0427 ± 0.009
UCCUCCUACAGCUUGCAAAGUAUUUAGUUA | 1.14 ± 0.039 | 0.0317 ± 0.0066
UCCACCUACAGGUUGCAUAGUAUUUACAAA | 0.336 ± 0.052 | 
UCCACCUACAGCUUCCAUAGAAUUUAGUUA | 0.0393 ± 0.015 | 
UCGACCUACAGCUUGGUUAGUAUUUAGUAA | 0.72 ± 0.061 | 0.00525 ± 0.002
AGGACCUACAGCUUGCAUAGUAUUUUAGUUA | 1.08 ± 0.058 | 0.056 ± 0.014
UCCUCCUACAGCUUGCAUAGUAUUUUAGUUA | 1.04 ± 0.044 | 0.0227 ± 0.0055
UCCUCCUCAGCUUGCAUAGUAUUUAGUUA | 1.05 ± 0.027 | 0.0482 ± 0.009
UCCUGGAUCAGCUUGGAUAGUAUUAAGUUA | 0.258 ± 0.033 | 0.0129 ± 0.0046
UCCUGCUACAGCUUGCAUAGUUAUUACAAA | 0.0101 ± 0.0052 | 
UCCUCCUACAGCUUGCAUGGUAUUUAGUUA | 1.66 ± 0.078 | 0.0582 ± 0.011
UCGACCUAGAGCUUGCAUAGUAUUUAGAAA | 0.441 ± 0.048 | 0.00689 ± 0.0021
UCGACCUACAGCUAGCAUAGUAUUUAGUUA | 1.28 ± 0.053 | 0.0292 ± 0.0072
AGCACCAACAGCUUGCAUAGUAUUUAGUUA | 1.03 ± 0.058 | 0.0664 ± 0.011
UCCACCUACAGCUUGGAUAGUAUUUAGAUA | 0.319 ± 0.042 | 0.0137 ± 0.0027
UCGACCUACAGCUUACAUAGUAUUUAGUUA | 1.59 ± 0.062 | 0.0382 ± 0.0069
